PLCb3 inh – blocks human PLC-beta3 enzyme activity; inhibition, % at 12.2 µM; Purified PLC-beta3, fluorogenic substrate, fluorescence; hit rate 0.18% among 370,000; in the data active = inhibition above about 11%;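 note: 0% = median of compound wells on plate and 100% = full blocker control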
Target sequence (Q01970 whole entry, looked up): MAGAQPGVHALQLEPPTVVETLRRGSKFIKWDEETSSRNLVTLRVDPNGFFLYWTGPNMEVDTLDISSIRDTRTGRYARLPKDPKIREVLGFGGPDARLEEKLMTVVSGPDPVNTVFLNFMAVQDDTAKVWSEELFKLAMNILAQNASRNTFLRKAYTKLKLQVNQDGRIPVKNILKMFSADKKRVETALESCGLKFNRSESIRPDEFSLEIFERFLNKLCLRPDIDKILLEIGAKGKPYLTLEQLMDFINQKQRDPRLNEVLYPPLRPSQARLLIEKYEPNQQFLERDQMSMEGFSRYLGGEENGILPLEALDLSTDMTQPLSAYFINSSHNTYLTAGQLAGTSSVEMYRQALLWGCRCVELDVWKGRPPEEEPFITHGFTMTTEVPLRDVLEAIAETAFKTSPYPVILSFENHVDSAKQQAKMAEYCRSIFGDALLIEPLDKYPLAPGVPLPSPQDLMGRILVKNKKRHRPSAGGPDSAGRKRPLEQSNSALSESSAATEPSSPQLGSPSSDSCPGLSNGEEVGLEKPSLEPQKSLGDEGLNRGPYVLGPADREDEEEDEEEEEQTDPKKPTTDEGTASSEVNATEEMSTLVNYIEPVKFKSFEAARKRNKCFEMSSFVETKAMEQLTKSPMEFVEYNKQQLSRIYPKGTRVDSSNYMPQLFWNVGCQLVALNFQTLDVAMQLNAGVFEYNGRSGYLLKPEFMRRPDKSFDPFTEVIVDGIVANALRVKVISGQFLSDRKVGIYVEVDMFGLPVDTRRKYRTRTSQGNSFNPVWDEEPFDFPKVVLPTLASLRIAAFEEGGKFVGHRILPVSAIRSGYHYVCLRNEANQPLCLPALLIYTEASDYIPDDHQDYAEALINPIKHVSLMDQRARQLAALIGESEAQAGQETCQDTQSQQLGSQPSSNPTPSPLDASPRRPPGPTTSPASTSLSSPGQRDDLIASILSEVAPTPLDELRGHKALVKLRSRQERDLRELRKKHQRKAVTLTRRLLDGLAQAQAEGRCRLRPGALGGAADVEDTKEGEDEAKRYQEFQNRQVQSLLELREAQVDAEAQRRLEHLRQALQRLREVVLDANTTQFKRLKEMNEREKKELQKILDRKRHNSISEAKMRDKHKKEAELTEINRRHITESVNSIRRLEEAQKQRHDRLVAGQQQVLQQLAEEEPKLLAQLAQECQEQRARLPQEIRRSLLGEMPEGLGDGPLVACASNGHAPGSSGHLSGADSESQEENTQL
LEDGF integ inh – blocks HIV-1 LEDGF/p75-dependent DNA integration; hit rate 0.64% among 370,000; inhibition, % at 3.7 µM; TR-FRET IN-LEDGF/p75 DNA integration, Eu/Cy5;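 active = inhibition above the screen-wide mean plus 3 SD, cut at about 13% in these data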;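 note: signal is the Cy5 over europium emission ratio at 671 and 618 nm; 0% = plate median of compound wells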
PLCg1 inh – blocks human PLC-gamma1 enzyme activity | P19174 | purified PLC-gamma1, fluorogenic substrate, fluorescence | inhibition, % at 12.2 µM | hit rate 0.84% among 370,000; in the data active = inhibition above about 9.5%
MBD2 DNA inh – MBD2-methylated oligo binding inhibition; Q9UBB5; TR-FRET, MBD2 binding to methylated oligonucleotide; inhibition, % at 4.4 µM; hit rate 0.31% among 370,000; AID 686964; in the data active = inhibition above about 13%
UHRF1 binding – blocks human UHRF1 binding to methylated DNA. hit rate 0.75% among 370,000. UHRF1 binding to methylated oligo, TR-FRET. AID 687016. Q96T88. inhibition, % at 4.4 µM; in the data active = inhibition above about 21%;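 note: UHRF1 SRA domain binding a hemimethylated CpG hairpin DNA probe; 0% = median of test compound wells and 100% = reference inhibitor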
Active calls of the source: *. Hits are enriched below; roughly 2.3% of the tested compounds scored in any of these assays.

What do the screens show for `CN(C)CCCN(C(=O)c1ccco1)c1nc(-c2ccc(Cl)cc2)cs1`?
PLCb3 inh: -2; LEDGF integ inh: 3; PLCg1 inh: 4; MBD2 DNA inh: 0; UHRF1 binding: 81*

Results for Cc1nnn(C23CC4CC(CC(CC(=O)Nc5ccc(C)c(Cl)c5)(C4)C2)C3)n1 ?
PLCb3 inh: 4; LEDGF integ inh: 1; PLCg1 inh: 0; MBD2 DNA inh: 2; UHRF1 binding: 27*

What do the screens show for `CNC(=O)c1c(C)nn(-c2ccc(F)c(Cl)c2)c1-c1cc(C)on1`?
PLCb3 inh: -7; LEDGF integ inh: -1; PLCg1 inh: -5; MBD2 DNA inh: 4; UHRF1 binding: 22*

How did CCNC(=S)NNC(=O)CSc1nnc(-c2ccccc2)n1-c1ccc(Cl)cc1 do in these assays?
PLCb3 inh: 2; LEDGF integ inh: 2; PLCg1 inh: 0; MBD2 DNA inh: -5; UHRF1 binding: -5

How did O=C(NNC(=O)C1CCN(Cc2ccc(F)cc2Cl)CC1)Nc1ccc([N+](=O)[O-])cc1 do in these assays?
PLCb3 inh: 7; LEDGF integ inh: 6; PLCg1 inh: 4; MBD2 DNA inh: -2; UHRF1 binding: 29*

What do the screens show for `CCCC#Cc1ccc2c(c1)O[C@H](CN(C)C(=O)CC1CC1)[C@H](C)CN([C@@H](C)CO)S2(=O)=O`?
PLCb3 inh: -5; LEDGF integ inh: -4; PLCg1 inh: -3; MBD2 DNA inh: 11; UHRF1 binding: 24*

Results for C/C(=N/NC(=O)C1CC1(c1ccccc1)c1ccccc1)c1ccco1 (configuration not stated) ?
PLCb3 inh: -7; LEDGF integ inh: -1; PLCg1 inh: -10; MBD2 DNA inh: 2; UHRF1 binding: 28*

Results for CC1(c2nnnn2-c2ccc3ccccc3c2)CSCC(=O)N1C1CC1 (configuration not stated) ?
PLCb3 inh: 1; LEDGF integ inh: 0; PLCg1 inh: -1; MBD2 DNA inh: -1; UHRF1 binding: -2

What do the screens show for `Cc1cccc(N2CCN(c3ccc4cc(S(=O)(=O)N5CCCCC5)ccc4n3)CC2)c1C`?
PLCb3 inh: -6; LEDGF integ inh: 1; PLCg1 inh: -3; MBD2 DNA inh: 11; UHRF1 binding: 23*

How did C=CCn1c(SCC#N)nc2sc(CC)cc2c1=O do in these assays?
PLCb3 inh: -2; LEDGF integ inh: 3; PLCg1 inh: 0; MBD2 DNA inh: -2; UHRF1 binding: 28*

What do the screens show for `O=C(c1cn2ccccc2n1)N1CCCC(Nc2ccc(F)c(F)c2)C1` (configuration not stated)?
PLCb3 inh: -7; LEDGF integ inh: -5; PLCg1 inh: 2; MBD2 DNA inh: 1; UHRF1 binding: 23*

What do the screens show for `COc1cc(OC)c2ccc(=O)oc2c1C(CCN1CCCC1)c1ccc2c(c1)OCO2` (configuration not stated)?
PLCb3 inh: -63; LEDGF integ inh: 1; PLCg1 inh: -66; MBD2 DNA inh: -3; UHRF1 binding: 0

Results for Cc1cc(Br)ccc1NC(=O)C1CSC2(C)CCC(=O)N12 (configuration not stated) ?
PLCb3 inh: 0; LEDGF integ inh: -1; PLCg1 inh: 0; MBD2 DNA inh: 0; UHRF1 binding: 35*

What do the screens show for `Cn1c(SCC(=O)NCCN2CCCCC2)nc2cccnc21`?
PLCb3 inh: 6; LEDGF integ inh: 5; PLCg1 inh: 2; MBD2 DNA inh: -4; UHRF1 binding: -4

What do the screens show for `Cc1cccc(OCC(=O)Nc2ccc3c(C)cc(=O)oc3c2)c1`?
PLCb3 inh: -6; LEDGF integ inh: 1; PLCg1 inh: -4; MBD2 DNA inh: 1; UHRF1 binding: 6

What do the screens show for `Brc1ccc(CSc2nnc(SCc3ccccc3)s2)cc1`?
PLCb3 inh: 1; LEDGF integ inh: -3; PLCg1 inh: 0; MBD2 DNA inh: -1; UHRF1 binding: -1

Results for COc1ccc(F)cc1-c1cc(C(=O)N2CCc3ccccc3C2)[nH]n1 ?
PLCb3 inh: 11*; LEDGF integ inh: 8; PLCg1 inh: 11*; MBD2 DNA inh: -2; UHRF1 binding: 7

Results for CC(C)(C)c1ccc(C(=O)NC(=S)N2CCCCCC2)cc1 ?
PLCb3 inh: -2; LEDGF integ inh: 21*; PLCg1 inh: 3; MBD2 DNA inh: -1; UHRF1 binding: -2

How did CCCN1CCCc2cc(CN)ccc21 do in these assays?
PLCb3 inh: -86; LEDGF integ inh: 35*; PLCg1 inh: -56; MBD2 DNA inh: 3; UHRF1 binding: 12

How did Cc1sc2ncn(CC(=O)NCc3ccco3)c(=O)c2c1-c1ccc(F)cc1 do in these assays?
PLCb3 inh: -4; LEDGF integ inh: 12; PLCg1 inh: -3; MBD2 DNA inh: 5; UHRF1 binding: 6

How did COc1cccc(C2/C(=C(/O)c3ccc(C)cc3)C(=O)C(=O)N2Cc2ccco2)c1 (configuration not stated) do in these assays?
PLCb3 inh: -2; LEDGF integ inh: 2; PLCg1 inh: -1; MBD2 DNA inh: 2; UHRF1 binding: 29*

Results for COC(=O)C1CN(Cc2cn(Cc3ccc(C)cc3)nn2)CCS(=O)(=O)N1Cc1ccc(Cl)cc1 (configuration not stated) ?
PLCb3 inh: -1; LEDGF integ inh: -2; PLCg1 inh: 4; MBD2 DNA inh: 6; UHRF1 binding: 15

Results for OC(COc1ccc(Cl)cc1)CN1CCN(c2ccccn2)CC1 (configuration not stated) ?
PLCb3 inh: -5; LEDGF integ inh: 5; PLCg1 inh: 0; MBD2 DNA inh: 1; UHRF1 binding: -3

How did Cn1c(N)c(C(=O)CSc2nnc(C3CC3)n2-c2ccccc2)c(=O)n(C)c1=O do in these assays?
PLCb3 inh: 0; LEDGF integ inh: 4; PLCg1 inh: 4; MBD2 DNA inh: -3; UHRF1 binding: 1

Results for COc1cccc(C2c3c(oc4ccccc4c3=O)C(=O)N2CCCN2CCOCC2)c1OC (configuration not stated) ?
PLCb3 inh: -6; LEDGF integ inh: 4; PLCg1 inh: 3; MBD2 DNA inh: -5; UHRF1 binding: 50*

How did COC(=O)c1ccc(S(=O)(=O)N(Cc2ccccc2)Cc2ccccc2)n1C do in these assays?
PLCb3 inh: -7; LEDGF integ inh: -1; PLCg1 inh: 1; MBD2 DNA inh: -5; UHRF1 binding: 62*

What do the screens show for `COC(=O)C1CN(Cc2cn(Cc3ccc(OC)cc3)nn2)CCS(=O)(=O)N1Cc1ccc(C)cc1` (configuration not stated)?
PLCb3 inh: -2; LEDGF integ inh: -3; PLCg1 inh: 0; MBD2 DNA inh: 3; UHRF1 binding: -2

What do the screens show for `O=C1CCCC/C1=C/Nc1cccc(C(F)(F)F)c1`?
PLCb3 inh: 2; LEDGF integ inh: 2; PLCg1 inh: -1; MBD2 DNA inh: 7; UHRF1 binding: 24*
